In all, about 2,100 compounds went through this assay and about 1,100 (52%) were called active. Inconclusive results (about 29%) are left out. The call rests on the fitted dose curve; in most records, active means well fitted inhibition curve with a large enough effect; inconclusive means small, poorly fitted or top-dose-only effect; inactive means no such curve, though single readings can be large or run the other way. The set was probably picked from earlier hits. The list shows a part of the results.

We go through 96 compounds from PubChem BioAssay AID651815 (National Center for Advancing Translational Sciences (NCATS), 2012).
Potency means the concentration at half of the fitted maximal effect.

Sequence of DNA dC->dU-editing enzyme APOBEC-3F (Homo sapiens) (Q8IUX4 whole entry, looked up): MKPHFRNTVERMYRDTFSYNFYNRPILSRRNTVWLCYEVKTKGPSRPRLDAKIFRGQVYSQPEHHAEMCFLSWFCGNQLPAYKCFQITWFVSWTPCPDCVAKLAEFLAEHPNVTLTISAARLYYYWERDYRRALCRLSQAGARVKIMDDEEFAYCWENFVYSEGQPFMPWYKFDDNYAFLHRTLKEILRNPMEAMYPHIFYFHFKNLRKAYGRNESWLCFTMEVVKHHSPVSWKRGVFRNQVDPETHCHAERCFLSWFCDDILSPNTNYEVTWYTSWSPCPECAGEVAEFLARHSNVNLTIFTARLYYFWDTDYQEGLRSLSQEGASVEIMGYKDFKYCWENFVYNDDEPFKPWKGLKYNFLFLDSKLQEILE

This test has as its target DNA dC->dU-editing enzyme APOBEC-3F (Homo sapiens) (UniProt Q8IUX4). The test is described as follows: qHTS for inhibitors of Vif-A3F interactions: Cherry picks counterscreen. Further: nearly all actives have a fitted effect of over 65% in size. The settings on record: HeLa A3F-eYFP/Vif cells, eYFP fluorescence, 24 h; series mostly up to 46.1 µM. The method in brief: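 HeLa cells stably expressing A3F-eYFP and Vif, cultured overnight, then treated 24 h at 37 degrees C with compounds at several concentrations; yellow fluorescence (488 nm Ex/500-530 nm Em) imaged on Acumen; MG132 positive control.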
In general terms: qHTS replaces the single test concentration by a dilution series.
For the compound `O=C(Nc1nc2ccc(F)cc2s1)c1ccc([N+](=O)[O-])o1`, the Potency is 15.8 µM (active). The value for `COc1ccc(NC(=O)C2(C)Cc3c(-c4cccc(NC(C)=O)c4)ccnc3O2)cn1` (stereo unspecified) was 7.04 µM (active); that for `CCCCCCCNc1ccc(/C=C/c2ccnc3ccccc23)cc1` was 23.1 µM (active). To `O=c1c2ccccc2sc2ccc(NCCCN3CCOCC3)cc12` belongs 16.4 µM (active); to `Cc1ccc(-c2nc(SCCOc3ccccc3C)n3[nH]c(=O)cc3n2)cc1`, “inactive”. For `Clc1ccccc1C1CC(c2ccccc2)=Nc2ccccc2N1` (stereo unspecified), the Potency entry is “inactive”. To `O=C1S/C(=C/c2ccc(N3CCOCC3)o2)C(=O)N1Cc1c(F)cccc1Cl` belongs 2.23 µM (active); to `Cc1ccc2c(c1)sc(-c1ccc(N(C)C)cc1)[n+]2C`, 14.6 µM (active); to `Fc1ccc(CNc2nc3ccc(Cl)cc3n3nnnc23)cc1`, 6.51 µM (active). To `C/C(=N\NC(=S)NC(C)C)c1ccc(C(C)(C)C)cc1` belongs “inactive”. `COc1ccc2c(c1)/C(=C/c1cc(OC)c(OC)c(OC)c1)C(=O)N2`: the Potency is 2.23 µM (active).

As to `O=C(NC(=S)N1CCN(C2CCCCC2)CC1)c1ccccc1`, the Potency entry was “inactive”. To `CCOc1ccc(CN2C(=O)c3ccccc3Sc3ccc(C(=O)O)cc32)cc1` belongs 7.31 µM (active); to `Nc1c(C(=O)N/N=C/c2cccnc2)oc2nc(-c3ccccc3)cc(-c3ccco3)c12`, 4.11 µM (active). The value for `CCOC(=O)c1ccc(NC(=O)CSc2nc(-c3cccs3)cc(C(F)(F)F)c2C#N)cc1` was 16.4 µM (active); that for `CC(=O)c1sc(N/N=C\c2c(O)ccc3ccccc23)nc1C` was 14 µM (active). The value for `CC(=O)c1cccc(NC(=S)N2c3ccccc3CC2C)c1` (stereo unspecified) was “inactive”; that for `c1ccc2[nH]c(NN=C3CCCCCC3)nc2c1` was “inactive”; that for `Cc1cc(NC(=O)/C(C#N)=C\c2ccc(-c3ccc(SC(F)F)cc3)o2)n(-c2ccccc2)n1` was 8.2 µM (active).

On to `COc1ccc(NC(=O)c2sc3nc(-c4cccnc4)ccc3c2N)cc1OC`, for which the Potency is 5.8 µM (active). As for `Cc1ccc(N2C(=O)c3cccc4c(N5CCN(C)CC5)ccc(c34)C2=O)c2cccnc12`, the Potency was 14 µM (active).

Consider `O=C1CSC(=S)N1Cc1cccnc1`, for which the Potency was 13 µM (active).

For the compound `COc1cc(/C=N\Nc2ccc([N+](=O)[O-])cc2)ccc1OCC(=O)Nc1ccc(C)c(C)c1`, the Potency was 0.651 µM (active). To `Cn1ncc(N=Cc2c(O)ccc3ccccc23)c1C(=O)Nc1cccc(Cl)c1` belongs 14.6 µM (active); to `CC(=O)c1cccc(NC(=O)C2CCCN(S(=O)(=O)c3cccc4nonc34)C2)c1` (stereo unspecified), “inactive”. To `CCOC(=O)c1c(NC(=O)CSc2nc3ccc(OC)cc3[nH]2)sc2c1CC(C)(C)NC2(C)C` belongs “inactive”; to `COc1ccc(CN(C(C)=O)c2cccc(C)c2C)cc1`, 15.8 µM (active).

Take `O=C(NC(=S)Nc1ccc(-c2ccccc2)cc1)c1ccccc1`: the Potency result was “inactive”. With `COc1ccc(N=Cc2c(O)c3ccccc3n2C(C)=O)cc1`, the Potency is 16.4 µM (active). To `CC(=O)N/N=C/c1cc(C(C)C)cc(/C=N/NC(C)=O)c1O` belongs “inactive”. As for `Cc1cc(/C=C2\NC(=S)N(C)C2=O)ccc1N1CCCC1`, the Potency is 2.5 µM (active). The value for `Cc1cc(NC(=O)/C(C#N)=C/c2ccc(-c3ccc(SC(F)F)cc3)o2)n(-c2ccccc2)n1` was 7.31 µM (active). The value for `CCOc1ccc(N(C)c2ccc(/C=C3/SC(=S)NC3=O)cc2)cc1` was 15.8 µM (active); that for `O=C(/C=C/c1cccs1)NCc1ccc2c(c1)OCO2` was “inactive”. The value for `CN(C)CCCN(C(=O)/C=C/c1cccs1)c1nc2ccc(F)cc2s1` was “inactive”; that for `CCOC(=O)/C=c1\s/c(=C\c2c(OC)ccc3ccccc23)c(=O)n1CC(=O)NCC1CCCO1` (stereo unspecified) was 4.61 µM (active). Take `Cc1cc(/C=C2\SC(=S)N(Cc3ccco3)C2=O)c(C)n1-c1cccnc1`: the Potency is 20.6 µM (active). To `Cc1c(N=C2N=C(NC(=O)c3cccs3)c3ccccc32)c(=O)n(-c2ccccc2)n1C` belongs 14 µM (active); to `CN(C)c1ccc(/C=C2\Cc3ccccc3C2=O)cc1`, 2.91 µM (active); to `O=C(/C=C/c1ccco1)NC(=S)Nc1cccc(-c2nc3ccccc3o2)c1`, 4.98 µM (active).

In the case of `COc1ccc(-c2cc(NC=O)c3ncc(-c4ccc(OC)c(OC)c4)n3c2)cc1OC`, the Potency was 4.44 µM (active).

Regarding `Cc1cccc(Cn2c(=O)n(CCCC(=O)NCc3ccco3)c(=O)c3ccccc32)c1`, the Potency is 8.86 µM (active). As to `Cc1ccc2nc(/C(C#N)=C/c3ccc(-c4ccc(C(=O)OC(C)C)cc4)o3)[nH]c2c1`, the Potency is 8.2 µM (active). In the case of `CC1CCN(c2ccc3c(c2)S(=O)(=O)c2cccc(C(=O)NCc4cccc(F)c4)c2C3=O)CC1`, the Potency is 14 µM (active). With `CCCCN1C(=O)C2Cc3c([nH]c4ccccc34)CN2C1=S` (stereo unspecified), the Potency is 15.8 µM (active). `O=C(COc1ccccc1)NC(=S)Nc1cccc2c(O)cccc12`: the Potency entry was “inactive”. The value for `COc1ccc(-c2cc(-c3cccs3)nc3sc(C#N)c(N)c23)cc1` was “inactive”; that for `Cc1ccc(/C=N/NC(=O)c2cc(C)oc2C)cc1` was 7.04 µM (active); that for `Cc1ccc2oc(/N=C(\N)NC(=O)C(C)(C)C)nc2c1` was “inactive”. For the compound `COc1ccc(NC(=O)c2oc3ccc(S(=O)(=O)N4CCOCC4)cc3c2C)cc1`, the Potency result is “inactive”. To `COc1ccc2c(c1)c1nc3ccccc3nc1n2Cc1ccc(OC)c(OC)c1` belongs 18.4 µM (active); to `c1ccc(-c2cnn3c(-c4ccccc4)c(-c4ccccc4)nc3n2)cc1`, 0.461 µM (active); to `Cc1ccc(-c2nc(-c3cc4cccc(OCc5cccc(F)c5)c4oc3=O)no2)cc1`, 23.1 µM (active).

Turning to `Nc1c(C(=O)c2ccccc2)sc2nsc(SCCN3CCCC3)c12`, the Potency is 14 µM (active). The value for `N#C/C(=C\c1ccc(N2CCOCC2)o1)C(=O)NCCc1ccccc1` was “inactive”. The value for `c1cncc(-c2nc(NCc3cccs3)c3ccccc3n2)c1` was “inactive”; that for `CCCCOc1ccc(-c2nnn(CC(=O)NCc3ccco3)n2)cc1` was 6.27 µM (active); that for `COc1cc(/C=C2\SC(=S)N(Nc3ncc(C(F)(F)F)cc3Cl)C2=O)ccc1O` was 20.6 µM (active).

In the case of `CCC[N+](C)(C)c1ccc(/C=C/c2ccncc2)cc1`, the Potency was 18.4 µM (active). To `CCOC(=O)/C(C#N)=C\C=C1C=CN(C)C=C1` belongs “inactive”; to `CCCCN1C(=O)/C(=C/C=C2\Oc3ccccc3N2CC)SC1=S`, “inactive”. Take `C[C@@H]1O[C@@H](O[C@@H]2C(=O)c3c(O)cc(O)cc3O[C@H]2c2ccc(O)c(O)c2)[C@H](O)[C@H](O)[C@H]1O`: the Potency entry is “inactive”. The value for `Cc1cc(N2CCCC2)ccc1/C=C1/C(=O)N(C)C(=S)N1C` was “inactive”; that for `CC(=O)c1cccc(-c2ccnc3c2CC(C(=O)Nc2ccc(Cl)cc2)O3)c1` (stereo unspecified) was 4.98 µM (active). `C(=C\c1c[nH]c2ccccc12)/c1nccc2ccccc12`: the Potency was 18.4 µM (active). The value for `COCCN(CCOC)Cc1c(O)ccc2c1O/C(=C\c1ccc(C)o1)C2=O` was “inactive”. The value for `CCOC(=O)c1ccc(NC(=O)CSc2nc(-c3ccc(F)cc3)cc(C(F)(F)F)c2C#N)cc1` was 18.4 µM (active); that for `CC[n+]1cc(C)ccc1/C=C/c1ccc(N(C)C)cc1` was 17.7 µM (active); that for `O=C1S/C(=C\c2ccc(N3CCOCC3)o2)C(=O)N1c1ccccc1` was 3.53 µM (active). The value for `Cc1ccc(NC(=O)C(=Cc2ccc(C(=O)O)cc2)C(=O)Nc2ccc(C)cc2C)c(C)c1` was 3.53 µM (active). Regarding `O=C(C(=O)N1CCN(c2ccccc2Cl)CC1)c1c[nH]c2ccccc12`, the Potency result is “inactive”. The value for `O=Cc1s/c(=N\S(=O)(=O)c2ccccc2)n(CCCCl)c1Cl` was 5.8 µM (active). In the case of `COc1ccccc1/C=N/NC(=O)c1cc2c(OC)c(OC)ccc2[nH]1`, the Potency was 9.94 µM (active). To `COc1cc(OC)c(/C=C/c2ccc3ccccc3[n+]2C)c(OC)c1` belongs 11.6 µM (active); to `CCN(CC)c1ccc2cc(-c3nnc(-c4ccccc4)o3)c(=O)oc2c1`, 0.112 µM (active). The value for `Cn1c(/C=C/c2ccc([N+](=O)[O-])o2)nc2ccccc2c1=O` was 23.1 µM (active). For the compound `Cc1cc(C)c(S(=O)(=O)Oc2ccccc2[N+](=O)[O-])c(C)c1`, the Potency was 6.27 µM (active). The value for `CCN(CC)c1ccc(/C=C/C2=C3C=CC=CC3NC=C2)cc1` (stereo unspecified) was 23.1 µM (active); that for `C/C(=N\NC(=O)c1cc(C)nc2ccccc12)c1ccncc1` was “inactive”; that for `Cc1ccc2nc(NS(=O)(=O)c3ccc(Cl)cc3)c(Nc3ccc(C(=O)O)cc3)nc2c1` was 14.6 µM (active). To `O=C(NCc1cc(C(F)(F)F)ccc1Cl)c1cccc2c1C(=O)c1ccc(N3CCOCC3)cc1S2(=O)=O` belongs 18.4 µM (active). To `COc1ccc(NS(=O)(=O)c2cc([N+](=O)[O-])ccc2N/N=C/c2c(C)[nH]c3ccccc23)cc1` belongs 10.3 µM (active).

Consider `CCCCOc1ccc2c(c1)/C(=C(\C(Cl)=C(Cl)Cl)[N+](=O)[O-])N2`, for which the Potency result was “inactive”. To `CCn1nc(-c2ccccc2)c2nc3ccccc3nc21` belongs 20.6 µM (active); to `Cc1ccc(CNc2nc3ccc(Cl)cc3n3nnnc23)cc1`, 11.6 µM (active). In the case of `CC1=CN2C(=N)/C(=C/c3ccc([N+](=O)[O-])o3)C(=O)N=C2S1`, the Potency is 14 µM (active). For `CCCCN(CCCC)S(=O)(=O)c1ccc(C(=O)Nc2sc3c(c2C(N)=O)CCN(CC)C3)cc1`, the Potency was 25.9 µM (active). To `Cc1cccc(C)c1OCCNC(=O)C(=O)NCc1ccco1` belongs 2.8 µM (active).

As to `O=C(Nc1ccc(N2CCOCC2)cc1)c1cccc2ccccc12`, the Potency was 15.8 µM (active). The value for `Cc1ccc2nc(/C(C#N)=C\c3ccc(OC(=O)c4cccs4)cc3)[nH]c2c1` was 8.86 µM (active). To `CCC(=O)Nc1ccccc1-c1nc2ccccc2n(C(C)C(=O)Nc2ccc(OC)cc2)c1=O` (stereo unspecified) belongs 16.4 µM (active); to `Cc1cc(N2CCN(c3ccc([N+](=O)[O-])c4cccnc34)CC2)c2ccccc2n1`, 20.6 µM (active); to `CCS(=O)(=O)N1CCc2cc(C(=O)N3CCN(c4cccc(C(F)(F)F)c4)CC3)ccc21`, “inactive”. The value for `Cc1cc(NC(=O)NC(=O)c2ccccc2NC(=O)C(C)N)ccc1Oc1ncc(Br)cn1` (stereo unspecified) was 3.14 µM (active); that for `CN(C)c1ccc(/C=C/C(=O)c2ccc(O)cc2)cc1` was 4.61 µM (active); that for `Cc1cccc(C)c1OCC(=O)N/N=C/c1ccc2c(c1)OCO2` was 3.53 µM (active).
